# According to PubChem BioAssay AID1851 (National Center for Advancing Translational Sciences (NCATS), 2009):
# Among all 16,000 compounds or so, about 2,600 (16%) were called active. Roughly 20% stayed inconclusive and do not appear here. The call rests on the fitted dose curve; in most records, active means well fitted curve in the direction sought with a large enough effect; inconclusive means small, poorly fitted or top-dose-only effect, or effect the other way; inactive means no such curve, though single readings can be large or run the other way. These entries were drawn from the full list.
# Biological target: Cytochrome P450 2D6 (Homo sapiens) (UniProt P10635)
# Experiment: Cytochrome panel assay with activity outcomes
# Conditions: recombinant CYP, pro-luciferin dealkylation, luminescence, p450-cyp2d6; series mostly up to 57.1 µM; activity, negative = inhibition: at the top concentration
# On the % scale 0 is the no-effect control and ±100 the full control effect.
# Sequence of Cytochrome P450 2D6 (Homo sapiens) (P10635 whole entry, looked up): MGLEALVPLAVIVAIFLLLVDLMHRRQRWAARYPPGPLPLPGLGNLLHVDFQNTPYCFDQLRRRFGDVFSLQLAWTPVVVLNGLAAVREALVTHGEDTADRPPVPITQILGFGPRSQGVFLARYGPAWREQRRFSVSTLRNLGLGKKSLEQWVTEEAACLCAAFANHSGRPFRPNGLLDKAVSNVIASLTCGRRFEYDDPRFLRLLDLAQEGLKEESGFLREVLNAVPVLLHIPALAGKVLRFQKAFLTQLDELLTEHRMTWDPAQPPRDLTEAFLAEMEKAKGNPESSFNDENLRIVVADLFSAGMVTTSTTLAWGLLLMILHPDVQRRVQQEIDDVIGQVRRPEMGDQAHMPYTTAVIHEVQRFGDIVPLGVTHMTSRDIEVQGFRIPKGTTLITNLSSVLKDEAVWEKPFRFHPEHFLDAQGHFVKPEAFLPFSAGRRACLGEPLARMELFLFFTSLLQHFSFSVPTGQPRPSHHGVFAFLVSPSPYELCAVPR
Structure (SMILES),"activity, negative = inhibition",AC50
CN(C)/C=C/C(=O)c1ccc(F)cc1,-12.3% (inactive),
COc1cccc(NC(=O)Cc2c(C(=O)O)[nH]c3ccccc23)c1,28.7% (inactive),
Clc1ccc(/C=N/Nc2nnc(-c3ncc[nH]3)c3ccccc23)cc1,-28.8% (inactive),
CCOC(=O)[C@]1(CC(=O)O)CCCC1=O,-6.09% [at 11.4 µM] (inactive),
CCCCN1CSC(=S)N(Cc2ccccc2)C1,,3.98 µM (active)
c1cncc(-c2nccc(NCc3cccs3)n2)c1,,0.631 µM (active)
C=CC1=C[C@@H](O)C2OC2C12OCCCO2 (stereo not given in full),-1.06% [at 11.4 µM] (inactive),
CN(C)c1ccc(-c2nccc(NCc3ccccc3)n2)cc1,,3.16 µM (active)
Cc1nc(SCC(=O)Nc2c(C)nn(C)c2C)c2cnn(-c3ccccc3)c2n1,7.46% (inactive),
COc1ccc(-c2csc(NC(=O)Cn3nc(C)cc3C)n2)cc1,-0.175% (inactive),
c1ccc(-c2nc(-c3cccs3)[nH]c2-c2ccccc2)cc1,-25.3% (inactive),
CS(=O)(=O)N1CCN(c2ccc([N+](=O)[O-])c(NCc3ccccc3)c2)CC1,-25.9% (inactive),
COc1ccc(-n2c(=O)c(-c3ccc(F)cc3)nc3cnc(N4CCOCC4)nc32)cc1,-6.08% (inactive),
CN(C(=O)c1cnc(N2CCN(c3ncccn3)CC2)c2ccccc12)c1ccc(Cl)cc1,,12.6 µM (active)
Cc1cc(N2CCOCC2)nc2ccc(Cc3ccc4nc(N5CCOCC5)cc(C)c4c3)cc12,-2.88% [at 11.4 µM] (inactive),
CCOC(=O)C(=CNc1cccc(C)c1C)C(=O)OCC,,1.58 µM (active)
Cc1cc(C)cc(NC(=O)CCc2nc3ccccc3[nH]2)c1,-11.3% (inactive),
OC[C@H](S)CS,19.8% [at 11.4 µM] (inactive),
Cc1ccc(S(=O)(=O)N2CCN(C(=O)C3COc4ccccc4O3)CC2)cc1C (stereo not given),-29.7% (inactive),
Cc1cc2cccc(C)c2nc1SCC(=O)N(C)c1nc(-c2ccccc2)cs1,-0.855% (inactive),
N#Cc1cccc(-c2cc(NCc3ccccc3)ncn2)c1,-10.1% (inactive),
Cn1c(-c2ccc(CN3CCCCC3)o2)nc2ccccc21,-28.7% (inactive),
COc1ccc2c(c1)Cc1cc(N=[N+]([O-])c3ccc4c(c3)Cc3cc(OC)ccc3-4)ccc1-2,-7.57% [at 11.4 µM] (inactive),
Cc1[nH]n(C(C)(C)C)c(=O)c1Sc1ccccc1,-13.6% (inactive),
O=C(NNC(=O)c1ccncc1)c1ccncc1,-4.63% [at 11.4 µM] (inactive),

Structure (SMILES),"activity, negative = inhibition",AC50
O=C(NC1(C(F)(F)F)C(=O)Nc2c1c(=O)[nH]c(=O)n2-c1ccc(F)cc1)c1cccnc1 (stereo not given),7.79% (inactive),
CC(C)=CCC/C(C)=C/CO/N=C1/[C@H]2O[C@@H]2[C@@H](O)[C@H]2[C@H]1CCn1c(=O)n(-c3ccccc3)c(=O)n12,-3.53% [at 11.4 µM] (inactive),
CN(C)CCC=C1c2ccccc2C=Cc2ccccc21,,6.31 µM (active)
CCOC(=O)c1ccc(NC(=O)CC2NCCNC2=O)cc1 (stereo not given),20.7% (inactive),
CSc1nc(NC2CCCC2)c([N+](=O)[O-])c(NC2CCCC2)n1,-4.38% (inactive),
CCOC(=O)c1c(NC(=O)CCCN2CCOCC2)sc2c1CC(C)(C)OC2,-11.4% (inactive),
COc1ccccc1CN1CCC2(CC1)CCN(C(=O)c1c(C)noc1C)CC2,,7.94 µM (active)
COc1ccccc1S(=O)(=O)Nc1ccc(-c2nnc3n2CCCCC3)cc1,-3.25% (inactive),
CNC(=O)c1nnn(Cc2ccccc2)c1NC(=O)C(F)(F)F,14.6% (inactive),
c1ccc(CNc2ncnc3ccc(-c4cccnc4)cc23)cc1,,10 µM (active)
CC(C)Cn1c(C(C)C)nc([N+](=O)[O-])c1S(=O)(=O)c1ccc(F)cc1,18.2% (inactive),
CN(C)c1ccc(/C=C2/C(=O)Nc3ccccc32)cc1,-1.67% (inactive),
O=[N+]([O-])c1ccc(/C=N/N/C(=N/c2ccccn2)c2ccccn2)cc1,-12.1% (inactive),
CC(C)(C)NC(=O)Cn1nnc(-c2ccccc2NC(=O)c2cnccn2)n1,11.1% (inactive),
CCNC(=S)NNC(=O)c1cc(C2CC2)nc2ccccc12,-6.71% (inactive),
COC(=O)c1ccc(N2CCN(CC(=O)c3ccc(-c4ccccc4)cc3)CC2)c([N+](=O)[O-])c1,,12.6 µM (active)
Cc1ccc(C(=O)COC(=O)CNC(=O)C(c2ccccc2)c2ccccc2)cc1[N+](=O)[O-],-8.5% (inactive),
COc1cc(/C=C\c2ccc(OC)cc2OC)cc(OC)c1,4.63% (inactive),
CCCSc1nnc(CSc2nc3nc(C)cc(C)n3n2)o1,-9.07% (inactive),
CSc1nc(-c2ccc(C)cc2)nc(C(Cl)Cl)n1,-0.974% (inactive),
Cc1cc(C)n(C(=O)c2cc3c(s2)CCCC3)n1,-10.8% (inactive),
CC1=C(C(=O)OCc2ccccc2)C(c2ccc(Cl)cc2)NC(=O)N1CCCCCC(=O)O (stereo not given),-13.2% (inactive),
CCNC(=S)NNC(=O)Cc1ccccc1,9.05% (inactive),
OC1(c2ccc(OC(F)F)cc2)CSC(=Nc2cccnc2)N1C1CC1 (stereo not given),,2 µM (active)
CC(C(=O)Nc1cccnc1)N1C(=O)C2C3C=CC(C3)C2C1=O (stereo not given),3.18% (inactive),
